Reference: PubChem BioAssay (Tox21)
Activity calls are given as the source filed them. Where a call stands in place of a potency, no number is given. The call rests on the fitted dose curve.

What follows are molecules tested against Estrogen receptor (Homo sapiens) (UniProt P03372) (assay: qHTS assay to identify small molecule agonists of the estrogen receptor alpha (ER-alpha) signaling pathway in the presence of an antagonist (AID 1259383; further: nearly all actives have a fitted effect of over 15% in size; on activation: top concentration of the series differs between compounds)). Settings: VM7Luc4E2 cells, ERE-luciferase, +ICI-182,780, 22 h; series mostly up to 92.4 µM.
Text: National Center for Advancing Translational Sciences [NCATS] NIH Chemical Genomics Center [NCGC] U.S. Environmental Protection Agency [EPA] National Institutes of Environmental Health Sciences [NIEHS] National Toxicology Program [NTP] Assay overview: Estrogen receptor (ER), a member of nuclear hormone receptor plays an important role in development, metabolic homeostasis and reproduction. Two subtypes of ER, ER-alpha and ER-beta, have similar expression patterns with some uniqueness in both types. Endocrine disrupting chemicals (EDCs) and their interactions with steroid hormone receptors like ER causes disruption of normal endocrine function. Therefore, it is important to understand the effect of environmental chemicals in ER signaling pathway. For identifying ER agonists, VM7Luc4E2 cell line has been used in the current assay. VM7Luc4E2 cell line (provided by Denison MS, University of California) endogenously expresses full-length ER-alpha and is stably transfected with a plasmid containing four estrogen responsive elements (ERE) upstream of a luciferase reporter gene. This current screening for measuring luciferase reporter gene activity using VM7Luc4E2 cells against Tox21 10K library collection is a confirmation study on agonist mode screening in presence of ER-antagonist (ICI-182,780) at 10.0nM final concentration.
Assay Protocol Summary: VM7Luc4E2 cells were cultured in phenol red free assay medium containing 10% charcoal stripped FBS for 5 days prior to the assay. The cells were dispensed at 4,000 cells in 4uL of assay medium per well into white wall/solid-bottom 1536-well plates (Corning Life Sciences, Corning, NY) using a Multidrop Combi (Thermo Fisher Scientific Inc., Waltham, MA) dispenser. After the assay plates were incubated at 37C and 5% CO2 for 24hr, 1uL of 10.0nM (final concentration) ICI-182,780 or assay buffer was added using two separate tips of Flying Reagent Dispenser (FRD, Aurora Discovery, San Diego, CA). Then 23nL of compounds dissolved in DMSO at 15 concentrations and positive controls or DMSO only was transferred to the assay plates by a Pintool station (Wako, San Diego, CA). The assay plates were incubated at 37C and 5% CO2 for 22hr. For luciferase read, 4uL/well ONE-Glo reagent (Promega Corporation, Madison, WI) was added to each well using FRD and after 30min incubation at room temperature, luminescence signal was measured on ViewLux plate reader (PerkinElmer, Shelton, CT).
Potency means the concentration at half of the fitted maximal effect.

Sequence of Estrogen receptor (Homo sapiens) (P03372 whole entry, looked up): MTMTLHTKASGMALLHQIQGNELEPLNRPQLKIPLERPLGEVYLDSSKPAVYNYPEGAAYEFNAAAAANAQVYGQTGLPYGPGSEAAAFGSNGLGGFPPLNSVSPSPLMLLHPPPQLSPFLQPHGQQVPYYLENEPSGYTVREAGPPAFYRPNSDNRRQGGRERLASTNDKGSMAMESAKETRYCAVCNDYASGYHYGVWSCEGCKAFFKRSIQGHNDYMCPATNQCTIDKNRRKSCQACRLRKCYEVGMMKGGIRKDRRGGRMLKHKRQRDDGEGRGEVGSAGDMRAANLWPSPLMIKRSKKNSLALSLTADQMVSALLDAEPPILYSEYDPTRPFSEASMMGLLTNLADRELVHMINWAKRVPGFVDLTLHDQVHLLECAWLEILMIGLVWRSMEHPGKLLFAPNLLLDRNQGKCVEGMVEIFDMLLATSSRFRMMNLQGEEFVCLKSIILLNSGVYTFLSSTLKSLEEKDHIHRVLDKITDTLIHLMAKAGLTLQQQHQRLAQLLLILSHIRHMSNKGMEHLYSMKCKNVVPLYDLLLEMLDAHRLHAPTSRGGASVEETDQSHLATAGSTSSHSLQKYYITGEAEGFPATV

SMILES | Potency | activation
C=CCn1c(=O)n([C@@H]2O[C@H](CO)[C@@H](O)[C@H]2O)c2nc(N)[nH]c(=O)c21 | inactive | –
O=S(=O)(O)c1ccccc1O | inactive | –
CC(C)(O)Cc1ccccc1 | inactive | –
CC(=O)CCc1ccc(O)cc1 | inactive | –
O=S(=O)(c1cccc2cnccc12)N1CCCNCC1 | inactive | –
CCCCCCC(CCCCCCCCCCC(=O)OCC(COC(C)=O)OC(C)=O)OC(C)=O (stereo not given) | inactive | –
Cc1c(F)cc2c(=O)c(C(=O)O)cn3c2c1CCC3C (stereo not given) | inactive | –
CCCc1ccc(N)cc1 | inactive | –
Oc1ccc2c(c1)OC[C@@H](N1CCC(O)(c3ccc(F)cc3)CC1)[C@H]2O | 668 nM (active) | –
CCCC(C)C(=O)O (stereo not given) | inactive | –
COC(=O)CCCC(=O)O | inactive | –
CC(C)(C)CC(C)(C)N | inactive | –
CCCCCN(CCCCC)C(=O)C(CCC(=O)O)NC(=O)c1ccc(Cl)c(Cl)c1 (stereo not given) | inactive | –
C=C(C)C(=O)OCCC(C)OC(=O)C(=C)C (stereo not given) | inactive | –
C1CCCCCCCCCCC1 | – | -2.76% [at 19 µM] (inactive)
CC(=O)c1ccc(C)cc1 | inactive | –
CC(C)(O)c1ccccc1 | inactive | –
COc1cccc(Br)c1 | inactive | –
Nc1cc(C(Cl)=C(Cl)Cl)c(S(N)(=O)=O)cc1S(N)(=O)=O | inactive | –
CCCCCCOC(=O)c1ccccc1O | inactive | –

SMILES | Potency | activation
Nc1cc(N)cc(C(=O)O)c1 | inactive | –
COC(=O)CCCCCCCCC(=O)OC | inactive | –
CN(C)C(=O)Nc1ccccc1 | inactive | –
Cc1ccc(Nc2ccc(O)c3c2C(=O)c2ccccc2C3=O)cc1 | inactive | –
O=C(O)c1ccccc1-c1ccc(C(F)(F)F)cc1 | inactive | –
NC(=O)c1ncn([C@@H]2O[C@H](CO)[C@@H](O)[C@H]2O)c1O | inactive | –
C1COCCO1 | inactive | –
CC1=CC(C)C(C=O)C(C)C1 (stereo not given) | inactive | –
CCCCCOC(=O)Nc1nc(=O)n([C@@H]2O[C@H](C)[C@@H](O)[C@H]2O)cc1F | inactive | –
C[N+](C)(C)CC[N+]1(C)Cc2c(Cl)c(Cl)c(Cl)c(Cl)c2C1 | inactive | –
CC(C)(C)C(=O)/C=C/c1ccc(Cl)cc1 | inactive | –
CCc1cc(S(=O)(=O)O)c2cc(C(C)C)cccc1-2 | inactive | –
CC(=O)N[C@@H](CCC(N)=O)C(=O)O | inactive | –
C[C@H](O)C(=O)Nc1c(I)c(C(=O)NC(CO)CO)c(I)c(C(=O)NC(CO)CO)c1I | inactive | –
O=C(CCOCCOCCOCCOCCC(=O)Nc1c(I)cc(I)c(C(=O)O)c1I)Nc1c(I)cc(I)c(C(=O)O)c1I | inactive | –
COc1ccc(COC=O)cc1 | inactive | –
C=C(C)C(=O)NCCC[N+](C)(C)C | inactive | –
Cc1nccn1CC1CCc2c(c3ccccc3n2C)C1=O (stereo not given) | inactive | –
Nc1nc2c(ncn2CCC(CO)CO)c(=O)[nH]1 | inactive | –
CC(C)COC(=O)C(C)C | inactive | –
